High-throughput results from PubChem.
An excerpt weighted towards active compounds, which were near 21% of everything screened.
DT40 TDP1 no CPT: qHTS for Inhibitors of human tyrosyl-DNA phosphodiesterase 1 (TDP1): qHTS in cells in absence of CPT; DT40 Tdp1-/- hTDP1 cells, no CPT, ATP luminescence, 48 h; Potency, µM (doses to about 46.2 µM), usual class: inhibitors; 15% of 420,000 active; AID 686978, 2013; also: nearly all actives have a fitted effect of over 55% in size
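Stably hTDP1-transfected Tdp1-null chicken DT40 cells were treated with library compounds minus camptothecin and grown for at least 48 hr at 37 °C, after which cellular ATP was quantified by luminescence.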
ClpP mod: qHTS Assay for Activators of ClpP; ATP-dependent Clp protease proteolytic subunit (Bacillus subtilis (strain 168)), P80244; purified B. subtilis ClpP, FRET peptide cleavage, 20 min; Potency, µM (series often up to 57.5 µM); 1.9% of 340,000 active; AID 651965, 2013; active = well fitted falling curve with a large enough effect; inconclusive = small, poorly fitted or top-dose-only effect; inactive = no such curve, though single readings can be large or run the other way; also: the source files actives as falling curves though it sought activators and does not explain the sign; nearly all actives have a fitted effect of over 65% in size
Target sequence (P80244 whole entry, looked up): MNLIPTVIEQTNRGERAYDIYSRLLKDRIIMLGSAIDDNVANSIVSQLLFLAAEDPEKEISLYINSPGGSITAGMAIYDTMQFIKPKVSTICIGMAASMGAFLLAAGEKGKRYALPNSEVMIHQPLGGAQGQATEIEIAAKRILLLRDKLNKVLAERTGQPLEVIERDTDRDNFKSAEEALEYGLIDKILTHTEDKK
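ClpP 10 microg/mL final, pH 8 Tris/KCl buffer with BSA, glycerol, Tween-20; compound pinned in; FRET-FV substrate; RT 20 min; Ex320/Em430; ΔFRET vs ADEP 5.8 microM, DMSO, no enzyme.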
TDP1 cell CPT: growth inhibition of DT40 Tdp1-/-;hTDP1 cells with camptothecin (screen for TDP1 inhibitors); chicken DT40 Tdp1-/-;hTDP1 cells + 20 nM CPT, ATP luminescence, 48 h; Potency, µM (highest dose often 46.2 µM), most hits filed as inhibitors; 12% of 420,000 active; also: nearly all actives have a fitted effect of over 55% in size
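Cell growth measured by CellTiter-Glo luminescence after a minimum 48 h, 37 C compound exposure with 20 nM CPT in Tdp1-knockout DT40 cells stably expressing hTDP1, seeded 400/well; qHTS titration format.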
D3 antag: D3 dopamine receptor (human) antagonism | P35462 | D3R cells, DiscoveRx beta-arrestin luminescence, antagonist mode; active compounds read low | max response, negative = inhibition, % | 2.5% of 360,000 active; in the data active = max response below about -50%; inconclusive = no clear call, values can overlap the other calls
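Cells expressing the human receptor were seeded at 1500 cells/well, incubated overnight at 37 degrees C in 5% CO2, then exposed to library compounds with dopamine controls for 90 minutes at 37 degrees C before luminescent detection.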
DRD3 agonist: D3 dopamine receptor (human) agonism; P35462; AID 652048; 0.58% of 410,000 active; max activation, %; D3R DiscoveRx beta-arrestin cells, luminescence, 90 min; in the data active = max activation above about 30%
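Cells at 1500/well, incubated overnight, then treated with pinned compounds (dopamine as control) for 90 min at 37 degrees C. DiscoveRx reagent added for 30 - 60 minutes at room temperature; luminescence read.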
IL-1B inflam inh: inhibitors of inflammasome signaling (IL-1 beta secretion). THP-1 LPS/ATP IL-1B secretion, AlphaLISA, 16 h; active compounds read low. activity change, % at 57.5 µM. 4.7% of 360,000 active. AID 743279; in the data active = activity change below about -50%; inconclusive = mostly about -30% to -49%
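Secreted IL-1B measured by AlphaLISA bead assay after 16 h compound exposure of THP-1 cells; compounds (final up to 57.5 uM) added 1 h before LPS (250 ng/mL) and ATP (1.25 mM) stimulation; lower signal means less secretion.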
Of the large screens only hits and unclear results are named; the others gave an inactive call. Unless noted, calls follow the shape of the dose curve; as a rule, active = well fitted inhibition curve with a large enough effect; inconclusive = small, poorly fitted or top-dose-only effect; inactive = flat fitted curve, though single readings scatter.

Cc1cc(C)cc(-c2nc(-c3ccncc3)no2)c1	DT40 TDP1 no CPT inconclusive, TDP1 cell CPT inconclusive
Cc1cc(C)c[n+](CC(=O)c2ccc(-c3ccccc3)cc2)c1	DT40 TDP1 no CPT inconclusive, ClpP mod inconclusive, TDP1 cell CPT 18µM
O=S(=O)(Nc1cc(C(F)(F)F)ccc1N1CCOCC1)c1ccc2ccccc2c1	DT40 TDP1 no CPT inconclusive, TDP1 cell CPT 16.4µM, D3 antag inconclusive, IL-1B inflam inh inconclusive
CCC(CC)C(=O)N(C)c1c(C)nc2c(OCC3CCCCC3)cccn12	DT40 TDP1 no CPT 13µM, TDP1 cell CPT inconclusive
CC(C)Sc1cc(N2CCOCC2)nc(-c2ccccc2)n1	DT40 TDP1 no CPT 16µM, TDP1 cell CPT 23µM, IL-1B inflam inh inconclusive
CC(C)NC(=O)CCc1nc2cccnc2n1-c1ccccc1	none (no result: ClpP mod)
CCOc1ccc(NC2c3ccccc3C(=O)N2Cc2ccc3c(c2)OCO3)cc1 (centres undefined)	DT40 TDP1 no CPT 16µM, TDP1 cell CPT inconclusive
COc1ccc(-c2nc(SCC(=O)c3ccc(OC)c(Br)c3)n[nH]2)cc1	DT40 TDP1 no CPT 23µM, TDP1 cell CPT inconclusive (no result: D3 antag, IL-1B inflam inh)
Cc1ccc(/C=N/N=C/c2ccc(C)s2)s1	DT40 TDP1 no CPT inconclusive, TDP1 cell CPT inconclusive
COc1ccc(CNC(=O)c2cnn(-c3nccc(-c4ccco4)n3)c2C)cc1OC	none (no result: ClpP mod, D3 antag, DRD3 agonist, IL-1B inflam inh)
CCOc1ccc2nc(N(CCN(C)C)C(=O)c3cc4ccccc4cc3OC)sc2c1	DT40 TDP1 no CPT inconclusive, TDP1 cell CPT inconclusive, D3 antag inconclusive, IL-1B inflam inh inconclusive
CC1=Nc2cc(C(=O)NC3CCCC3)ccc2Sc2ccc(Cl)cc21	DT40 TDP1 no CPT 0.581µM, TDP1 cell CPT 0.82µM (no result: D3 antag, IL-1B inflam inh)
COc1cc(NC(=O)CCN2CCOCC2)cc(OC)c1	none
CC(C)CCn1c(N)c(S(=O)(=O)c2cccs2)c2nc3ccccc3nc21	DT40 TDP1 no CPT inconclusive, ClpP mod inconclusive, TDP1 cell CPT inconclusive, D3 antag -87, IL-1B inflam inh -88
CC(=O)n1cc(C=O)c2ccccc21	none (no result: D3 antag, DRD3 agonist, IL-1B inflam inh)
COc1ccc(C(=O)CCC(=O)Nc2cccc(C(C)=O)c2)cc1	none (no result: D3 antag, IL-1B inflam inh)
COc1ccc(NC(=O)COc2cccc3c2CCNC3=O)cc1	TDP1 cell CPT inconclusive
CCOc1ccc2nc3ccc4[nH]onc4c3c2c1	DT40 TDP1 no CPT inconclusive, TDP1 cell CPT inconclusive, IL-1B inflam inh inconclusive
CCOC(=O)c1c(C)oc2c(CC(=O)c3ccccc3)c(Cl)c(O)c(O)c12	DT40 TDP1 no CPT inconclusive, TDP1 cell CPT inconclusive, D3 antag inconclusive
COc1ccc(NC(=O)N2CCC(C(=O)c3ccc(F)cc3)CC2)cc1	DT40 TDP1 no CPT inconclusive, TDP1 cell CPT inconclusive
COc1ccc(C(O)c2nc(-c3cccc(CO)c3)cs2)cc1 (centres undefined)	DT40 TDP1 no CPT inconclusive, TDP1 cell CPT inconclusive, D3 antag inconclusive
O=C(O)c1ccc(N2C(=O)c3cccc4c(C(=O)O)ccc(c34)C2=O)cc1	D3 antag inconclusive (no result: ClpP mod)
CC(CC(=O)N1CCN(c2ccccc2)CC1)S(=O)(=O)c1ccc2c(c1)NC(=O)CO2 (centres undefined)	DT40 TDP1 no CPT inconclusive, TDP1 cell CPT 21µM
CCC[C@@H](CN1CCC[C@H]1CN1C(N)=NC[C@@H]1Cc1ccccc1)N1C[C@@H](Cc2ccccc2)N(CCc2ccc(Cl)c(Cl)c2)C1=N	DT40 TDP1 no CPT inconclusive, TDP1 cell CPT inconclusive, D3 antag -86.8, IL-1B inflam inh -53.0
Cc1cccnc1C(NC(=O)C1CCN(Cc2cn(C)c3ccccc23)CC1)c1ccc(Cl)cc1 (centres undefined)	DT40 TDP1 no CPT 4.61µM, TDP1 cell CPT 4.61µM, D3 antag -65.2, IL-1B inflam inh inconclusive
COc1ccc(C2C(C(=O)Nc3ccc(OC)c(OC)c3)c3ccccc3C(=O)N2C)cc1 (centres undefined)	none (no result: ClpP mod)
